Sampled rows, rich in hits. Any-hit rate of the full collection: about 4.4%.
PfHsp90 yeast 2: reduces growth (ATP signal) of yeast expressing P. falciparum Hsp90; actives 0.32% (n = 310,000); S. cerevisiae expressing PfHsp90, BacTiter-Glo ATP, 48 h; yeast lacking PDR1 and PDR3 efflux regulators; inhibition, % at 9.4 µM;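 active means every replicate shows inhibition above about 80%, whatever the replicate mean, limit read from the data; inconclusive means mean inhibition reaches the set limit but some replicate falls short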
SKKanGAS inh: inhibitors of SKKanGAS S. pyogenes growth in kanamycin (SK-promoter or general growth effect) | BacTiter-Glo, 6 h | inhibition, % at 7.5 µM | actives 1.3% (n = 300,000) | AID 1662;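 active means mean replicate score, as percent of positive control median, at least 50; inconclusive means mean below 50 but one replicate at or above 50; inactive means mean and every replicate below 50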;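 further: strain carries kanamycin resistance gene driven by streptokinase promoter and grows in 40 µg/ml kanamycin; loss of luminescence reflects streptokinase promoter inhibition or plain growth inhibition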
TIM10 inh: growth inhibitors of TIM10 yeast strain | S. cerevisiae TIM10 strain growth, BacTiter-Glo luminescence, 24 h | actives 1.4% (n = 330,000) | inhibition, % at 10 µM | AID 463195;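 active means inhibition of 40% or more at the single tested concentration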;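 further: wild-type TIM10 isogenic control strain grown at permissive 25 °C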
tim23-1 inh: inhibits growth of tim23-1 mutant yeast. S. cerevisiae tim23-1 growth, BacTiter-Glo luminescence, 24 h. inhibition, % at 20 µM. actives 1.3% (n = 330,000);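 active means growth inhibition of the mutant yeast at or above 50%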;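 further: temperature-sensitive mutant grown at 25 °C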
tim10-1 inh: inhibits growth of tim10-1 mutant yeast. S. cerevisiae tim10-1 ts strain growth, BacTiter-Glo, 24 h. inhibition, % at 20 µM. actives 2.2% (n = 330,000);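 active means inhibition of at least 40%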;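 further: mutant grown at 25 °C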
Large screens that a line does not name were inactive.

COc1ccc(C(=O)NC(=S)NNC(=O)c2cnccn2)cc1	PfHsp90 yeast 2 94
O=C1/C(=N\S(=O)(=O)c2cccs2)C([n+]2cccc(Cc3ccccc3)c2)=C([O-])c2ccccc21	SKKanGAS inh 106
Cc1ccnc2nc(C(=O)OCC(=O)Nc3ccc([N+](=O)[O-])cc3Br)nn12	none (no result: SKKanGAS inh)
CCCn1c(=O)c(C(=O)NNC(=O)c2ccccc2Cl)c(O)c2ccccc21	SKKanGAS inh 86
Cc1ccc(OCCn2c(NC(=O)c3ccco3)nc3ccccc32)cc1	SKKanGAS inh 65.7
C/C(=N\Nc1cc(-c2ccccc2)nc(-c2ccc(Br)cc2)n1)c1cccc(N)c1	none (no result: PfHsp90 yeast 2, SKKanGAS inh)
CCC(C)NC(=O)c1cc2c(=O)n3ccccc3nc2s1 (centres undefined)	none
CC(C)c1ccc(-n2cccc2/C=C2/C(=N)N3C=CSC3=NC2=O)cc1	SKKanGAS inh 94
Cc1cc(C)c2nc(NNC(=O)c3cc(=O)c4ccccc4o3)sc2c1	SKKanGAS inh 85
COc1ccc(OCC(=O)Nc2ccc(C(=O)Nc3ccccc3C(=O)O)cc2)cc1	none
Nc1ccc(C(=O)CC(=O)Nc2ccc(Cl)cc2)cc1	none
CCn1c(=O)c(C(=O)NNC(=O)c2ccccc2)c(O)c2ccccc21	SKKanGAS inh 53
COc1cc([N+](=O)[O-])cc(/C=N/NC(=O)c2ccc(C)nc2)c1O	SKKanGAS inh 82.1
CCOC(=O)c1c(NC(C)=O)sc2c(O)c(Br)cc(Br)c12	none (no result: TIM10 inh, tim23-1 inh, tim10-1 inh)
CC(C)(C)C1CCC2(CC1)C(C#N)=C(SCC(=O)Nc1ccccc1)NC(=O)C2C#N (centres undefined)	SKKanGAS inh 68.4
Cc1ccc(OCCCC(=O)NNC(=O)c2ccccn2)cc1	none (no result: SKKanGAS inh)
Oc1c(N=NC(=S)Nc2ccccc2F)c2ccccc2n1Cc1cccc(Cl)c1	SKKanGAS inh 52
Cc1nn(CCc2nn[nH]n2)c2nc(-c3ccc(C4CCCCC4)cc3)cc(C(F)(F)F)c12	SKKanGAS inh 103.8 (no result: PfHsp90 yeast 2)
Fc1ccc(-c2ccnc3nc(N4CCOCC4)nn23)cc1	none (no result: PfHsp90 yeast 2)
COc1ccc(Oc2nc(-c3ccncc3)nc3ccccc23)cc1	none
N#C/C(=C(/O)c1ccc2c(c1)OCO2)c1nc2cc(C(F)(F)F)ccc2s1	SKKanGAS inh 52
N/C(=N/OC(=O)c1ccccc1Cl)c1nonc1N	none
Cc1c(NC(=O)c2cccc(NC(=O)Cc3ccc(F)cc3)c2)c(=O)n(-c2ccccc2)n1C	none (no result: SKKanGAS inh)
O=C(Nc1nc2ccccc2[nH]1)c1cccc(Cl)c1	SKKanGAS inh 64.3
CCN(CC)CCN(C(=O)c1ccc2c(c1)CCCC2)c1nc2ccc(C)cc2s1	none
COc1cccc(NC(=O)CSc2nnnn2C2CCCC2)c1	none
O=C(CSc1nnc(CNC(=O)c2c(F)cccc2F)o1)NCc1ccc(F)cc1	none
Oc1c(Br)cc(Br)cc1/C=N/Nc1ccc(Cl)nn1	SKKanGAS inh 84 (no result: TIM10 inh, tim23-1 inh, tim10-1 inh)
O=C(N/N=C/c1sc2ccccc2c1O)c1cccc2ccccc12	PfHsp90 yeast 2 104.2, SKKanGAS inh 90.8 (no result: TIM10 inh, tim23-1 inh, tim10-1 inh)
CCc1ccc(S(=O)(=O)/N=C2\C=C(NS(=O)(=O)c3ccccc3)C(=O)c3ccccc32)cc1	SKKanGAS inh 63.5
CCn1c(CNc2cccc(Cl)c2)nnc1SCC(=O)OC1CCCCC1	none
CC(C)C(NC(=O)C(c1ccccc1)c1ccccc1)c1nc2ccccc2[nH]1 (centres undefined)	SKKanGAS inh 79.1
COc1cc(CN2CC(=O)N(c3cc(Cl)ccc3C)C2=S)cc(OC)c1OC	none
Cc1ccc2c(nc3s/c(=C/c4cccs4)c(=O)n32)c1C	none (no result: SKKanGAS inh, TIM10 inh, tim23-1 inh, tim10-1 inh)
C=CCc1cccc(/C=N/NC(=O)C(C)Nc2cccc(C)c2)c1O (centres undefined)	SKKanGAS inh 59.6
CC(C)(C)c1csc(NC(=O)c2cccnc2)n1	none
O=C(Cn1sc2ccccc2c1=O)NC12CC3CC(CC(C3)C1)C2	SKKanGAS inh 89 (no result: PfHsp90 yeast 2)
N#CC(C#N)=C(N)Nc1cccc(Cl)c1	none
O=C(CSc1nc(=O)n(CCCN2CCOCC2)c2c1CCCC2)Nc1ccc(F)cc1	none
CC(C)n1cnc2c(NCc3ccccc3)nc(NCc3ccccc3)nc21	SKKanGAS inh 90
N#C/C(=C\c1ccc[nH]1)C(=O)Nc1ccccc1[N+](=O)[O-]	none
O=C1C=C(Nc2ccccc2O)c2ccccc2C1=O	SKKanGAS inh 51.5
Cc1cc(C)nc(SC2=CS(=O)(=O)c3ccccc32)n1	none
COc1cc(/C=C2\S/C(=N/S(=O)(=O)c3ccccc3)NC2=O)c([N+](=O)[O-])cc1OC	SKKanGAS inh 68.1
Cc1ccccc1C(=O)N/N=C/c1cccc2ccccc12	none
CCOc1cc(Br)cc(/C=N/NC(=O)c2cccnc2)c1O	SKKanGAS inh 55.5
CCCCNc1nc(N)nc(-c2cc(Cl)ccc2O)n1	PfHsp90 yeast 2 103.8
CCC(CC)C1=NN2C(=N)/C(=C\c3cc(C)n(-c4cccc(C)c4)c3C)C(=O)N=C2S1	SKKanGAS inh 86
CCn1c(SCC(=O)NC2CCCC2)nnc1-c1cccnc1	none
c1ccc(CCNc2nc(-c3ccccn3)nc3ccccc23)cc1	SKKanGAS inh 113.3
O=C1CCC(C(=O)N2CCN(c3cnccn3)CC2)CN1CCc1cccc(F)c1 (centres undefined)	none
CC(C)(C)c1csc(NNC(=O)c2ccc(Cl)cc2)n1	SKKanGAS inh 90.1
CS(=O)(=O)N(CC(=O)N1CCOCC1)c1ccccc1Br	none
Cc1ccc(NC(=O)c2cnccn2)nc1	none
CCN1C/C(=C\c2cccc([N+](=O)[O-])c2)C(=O)/C(=C/c2cccc([N+](=O)[O-])c2)C1	PfHsp90 yeast 2 95.1 (no result: SKKanGAS inh, TIM10 inh, tim23-1 inh, tim10-1 inh)
COc1ccc(C(=O)CSc2nc(-c3ccccn3)nc(C)c2Cl)cc1	SKKanGAS inh 88
O=C(Nc1ccc([N+](=O)[O-])cc1Cl)c1cc(Cl)ccc1O	none (no result: SKKanGAS inh)
COc1ccc(/C=C/C(=O)NC(=S)Nc2ccc(C(=O)O)cc2)cc1	none (no result: TIM10 inh, tim23-1 inh, tim10-1 inh)
COc1cc(/C=C2\SC(=Nc3cccnc3)NC2=O)cc(OC)c1OC	SKKanGAS inh 50 (no result: PfHsp90 yeast 2)
CC(/C=C1\SC(=S)N(NC(=O)c2ccccc2C)C1=O)=C\c1ccccc1	none
O=C1NC(=O)/C(=C\c2ccc(OCc3ccccc3)cc2)S1	SKKanGAS inh 54.7
Clc1ccc(-[n+]2c(-c3cccc(Br)c3)[nH]c3nc4ccccc4nc32)cc1	SKKanGAS inh 85.2
O=C(O)C(Cc1c[nH]c2ccccc12)NS(=O)(=O)c1ccc(Cl)cc1 (centres undefined)	none
CCc1noc(C)c1C(=O)OCC(=O)NCc1ccccc1	none (no result: SKKanGAS inh)
FC(F)(F)c1ccncc1-c1nnnn1-c1ccc(Cl)cc1	none
CC(=O)NC(c1cccs1)c1cc(F)c2cccnc2c1O (centres undefined)	none (no result: SKKanGAS inh)
O=C(O)CCC(=O)/C=C/c1ccccc1	none
Cc1cccc(NC(=O)C2SC(=Nc3c(C)cccc3C)C(C(=O)N3CCOCC3)=C2N)c1 (centres undefined)	SKKanGAS inh 94.3
O=[N+]([O-])c1cc(F)cc(F)c1Nc1cc(F)cc(F)c1	none (no result: SKKanGAS inh, TIM10 inh, tim23-1 inh, tim10-1 inh)
N#CCSc1nccc(/C=C/c2ccccc2)n1	none
c1ccc(-c2nnc3nc(N4CCCCC4)nc(N4CCCCC4)n23)cc1	none (no result: SKKanGAS inh, TIM10 inh, tim23-1 inh, tim10-1 inh)
O=C1C=CC(=O)N1c1ccc(Nc2ccccc2)cc1	PfHsp90 yeast 2 126.0 (no result: SKKanGAS inh, TIM10 inh, tim23-1 inh, tim10-1 inh)
CC(C)CN(Cc1cc(=O)oc2cc3c(cc12)CCCC3)CC(C)C	SKKanGAS inh 54

Compound activity from PubChem.
